HepG2 tox – kills HepG2 cells in TGF-b inhibitor counter-screen. Potency, µM (titrated, usually from 46.1 µM), for the others: at the highest dose activity change, negative = cytotoxicity, actives largely listed as cytotoxic. hit rate 0.76% among 410,000. AID 588856. HepG2 CAGA-GFP viability, ATP luminescence, 18 h; also: potency is read from the fitted curve at half-maximal effect
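CellTiter-Glo luminescence gave cytotoxicity after 18 hours at 37 degrees C. The cells were HepG2 CAGA-GFP in 1% FBS DMEM, stimulated with 500 pg/mL TGF-beta after compound addition. %Activity was normalised to no-cell wells (complete cell-killing) and DMSO (no toxicity), and curves were fitted and classified.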
TGFb inhibitor – inhibitors of TGF-b signaling | HepG2 CAGA-GFP TGF-b/SMAD3 reporter, GFP fluorescence, 18 h; TGF-beta stimulated, 500 pg/mL final | Potency, µM (doses to about 46.1 µM), inactives show at the highest dose activity, negative = inhibition, most hits filed as inhibitors | hit rate 1.2% among 410,000 | AID 588855; also: potency is read from the fitted curve at half-maximal effect; % is scaled to controls: 0 for no effect and ±100 for the full control effect; nearly all actives have a fitted effect of over 65% in size
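TGF-beta reporter screen: HEPG2 CAGA-GFP, 1% FBS, 500 pg/mL TGF-beta final, 18 h; per-cell GFP summed per well; curves fitted and categorized by class.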
Six1-Eya2 blk – inhibitors of human Six1/Eya2 interaction; activity change, % (no concentration beside the values); AID 651725; Q15475+O00167; AlphaScreen GST-Six1/His-Eya2 binding, biochemical; active compounds read low; hit rate 0.56% among 360,000; in the data active = activity change below about -65%; inconclusive = mostly about -30% to -63%; also: % is scaled to controls: 0 for no effect and ±100 for the full control effect
Target sequence (O00167 whole entry, looked up): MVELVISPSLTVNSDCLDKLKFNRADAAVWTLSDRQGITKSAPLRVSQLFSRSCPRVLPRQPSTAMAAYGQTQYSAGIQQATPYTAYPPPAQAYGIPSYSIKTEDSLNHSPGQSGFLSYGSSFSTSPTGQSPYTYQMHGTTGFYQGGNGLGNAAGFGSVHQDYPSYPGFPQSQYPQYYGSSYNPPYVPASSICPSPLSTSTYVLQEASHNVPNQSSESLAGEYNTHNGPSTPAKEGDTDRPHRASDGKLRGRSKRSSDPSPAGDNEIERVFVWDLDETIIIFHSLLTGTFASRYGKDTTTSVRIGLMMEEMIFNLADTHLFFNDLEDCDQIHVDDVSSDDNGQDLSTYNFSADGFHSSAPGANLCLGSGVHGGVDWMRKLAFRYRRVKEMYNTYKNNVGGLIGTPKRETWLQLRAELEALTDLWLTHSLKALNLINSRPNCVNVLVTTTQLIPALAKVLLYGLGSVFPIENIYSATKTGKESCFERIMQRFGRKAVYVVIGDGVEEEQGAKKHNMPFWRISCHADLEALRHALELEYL
Target sequence (Q15475 whole entry, looked up): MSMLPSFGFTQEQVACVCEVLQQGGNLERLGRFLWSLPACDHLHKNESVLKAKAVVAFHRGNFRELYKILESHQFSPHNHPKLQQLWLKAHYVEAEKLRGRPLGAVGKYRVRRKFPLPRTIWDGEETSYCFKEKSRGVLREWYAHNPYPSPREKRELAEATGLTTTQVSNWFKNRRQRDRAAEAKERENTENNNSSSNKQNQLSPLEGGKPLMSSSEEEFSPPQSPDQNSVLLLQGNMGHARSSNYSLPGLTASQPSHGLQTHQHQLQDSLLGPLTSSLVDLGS
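AlphaScreen with GST-Six1 and His-Eya2 (5X mix: 250 nM and 500 nM), glutathione donor and nickel acceptor beads; buffer 50 mM Tris pH 8.0, 300 mM NaCl, 1 mM TCEP; 1 h at 37 C in the dark.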
ATXN viability – cell viability loss in ATXN counter-screen; hit rate 0.49% among 400,000; S2 cells (HEK-293 line with an ATXN2-luciferase reporter) viability, CellTiter-Fluor protease fluorescence, 24 h; Potency, µM (titrated, usually from 56.7 µM), hits mostly cytotoxic; also: potency is read from the fitted curve at half-maximal effect; nearly all actives have a fitted effect of over 40% in size
ATXN2 expr inh – reduces ATXN2 reporter expression in HEK-293 cells; HEK-293 ATXN2-luciferase reporter, luminescence, 24 h; Potency, µM (titrated, usually from 57 µM), without a hit: at the highest dose activity change, negative = inhibition, actives largely listed as inhibitors; hit rate 0.72% among 360,000; also: potency is read from the fitted curve at half-maximal effect; % is scaled to controls: 0 for no effect and ±100 for the full control effect; nearly all actives have a fitted effect of over 55% in size
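ATXN2-luciferase reporter cells (luciferase flanked by upstream and downstream ATXN2 gene portions) were treated 24 h at 37 °C with compounds at up to 57 uM. SteadyGlo luminescence gave expression; GF-AFC fluorescence gave viability.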
CtBP-E1A inh – CtBP/E1A binding inhibition; AlphaScreen GST-E1A/His-CtBP binding, 1536-well; active compounds read low; activity change, % (test concentration not listed); hit rate 0.49% among 340,000; in the data active = activity change below about -65%; inconclusive = mostly about -30% to -63%; also: % is scaled to controls: 0 for no effect and ±100 for the full control effect
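Steps: dispense buffer (Tris pH 8.0, NaCl 300 mM, TCEP 1 mM, BSA, Tween 20); add 5X protein mix (GST-E1A, His-CtBP, 125 nM each); pin 23 nL compound; 2 h at 37 °C, dark; add 5X beads (50 ug/mL); 1 h; read.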
The depositor's hits bear a star; i = inactive; ? = inconclusive; / = no result given; ! = not active in a repeat. Compounds with a hit are over-represented: about 2.8% of the library has one in this group of screens. Unless noted, calls follow the shape of the dose curve; as a rule, active = well fitted curve in the direction sought with a large enough effect; inconclusive = small, poorly fitted or top-dose-only effect, or another doubt; inactive = no such curve, though single readings can be large; an effect the other way counts as inactive or inconclusive.

SMILES	HepG2 tox	TGFb inhibitor	Six1-Eya2 blk	ATXN viability	ATXN2 expr inh	CtBP-E1A inh
O=C(COc1ccc(/C=N/NC(=O)c2cc3ccccc3o2)cc1Br)Nc1ccccc1	-63.4%	3.55µM*	-5.9	10µM*	?	0.8
NC(=S)NN=C1c2ccccc2-c2cc(Br)ccc21	2.3%	2.82µM*	0.0	?	?	?
C[C@@H]1CN([C@@H](C)CO)C(=O)c2cc(Br)cnc2O[C@@H]1CN(C)Cc1ccc(Oc2ccccc2)cc1	-35.0%	?	-12.0	25.1µM*	-37.9%	4.7
CCC(C(=O)NCCc1cc(OC)ccc1OC)n1nc(C)c2sc3ccccc3c2c1=O (stereo not drawn)	-12.1%	0.7%	/	/	/	/
CCCCCCCCCCCCCCCC[n+]1ccc(C)c2ccccc21	11.2µM*	7.08µM*	/	/	/	/
COc1ccc(C(=O)Nc2nnc(S(=O)(=O)N3CCN(c4ccc(F)cc4)CC3)s2)cc1	-19.3%	-0.8%	/	i	11.8%	/
COCCCNC(=O)/C(C#N)=C/c1ccc(OCC(=O)O)c(OC)c1	-9.6%	3.8%	?	i	0.2%	5.1
COc1ccc(CCNS(=O)(=O)c2ccc(F)c(C(=O)Nc3ccc(Cl)cc3)c2)cc1OC	-20.7%	?	/	?	?	/
CCOC(=O)c1c(C)oc2cc(Cl)c(O)c(CN(C)C)c12	20.5%	4.5%	3.0	i	59.6%	3.0
CCCCOc1ccc(CNC(=O)c2cnc3sc(N4CCOCC4)nn3c2=O)cc1	4.4%	-0.8%	/	/	/	/
Oc1ccc(Br)cc1CNc1cnc2ccccc2c1	12.6µM*	?	-5.9	i	/	/
Cc1ncc2c(c1CNC(=O)c1cncs1)CCN(C(=O)c1cc(F)c(F)cc1F)C2	/	/	/	i	/	/
OC(c1ccc(F)cc1)c1nc(-c2ccccc2)cs1 (stereo not drawn)	-35.1%	-4.4%	5.2	i	50.7%	11.8
COc1cc(NCCCC(C)N)c2ncccc2c1 (stereo not drawn)	-32.5%	-27.2%	?	i	14.8%	-70.1*
Cc1ccc(OCC(O)Cn2c(=N)n(CCN3CCCCC3)c3ccccc32)cc1 (stereo not drawn)	12.6µM*	?	-5.3	?	25.1µM*	-21.9
COc1ccc(Cl)c(Cn2cnc3c(cnn3C(C)(C)C)c2=O)c1	-16.5%	-22.7%	/	/	/	/
COc1ccc2sc(N(CCCN(C)C)C(=O)c3ccc(S(=O)(=O)N4CCCc5ccccc54)cc3)nc2c1	11.2µM*	22.4µM*	?	/	?	-4.4
S=C(Nc1ccccc1Cl)NC1CCN(Cc2ccccc2)CC1	-41.3%	-34.4%	-10.1	i	-12.9%	5.4
COc1ccccc1NC(=O)CN1C(=O)COc2ccc(S(=O)(=O)N3CCOCC3)cc21	7.6%	2.0%	6.2	i	3.2%	-2.5
CC(=O)N1CCN(/[N+]([O-])=N/Oc2ccc([N+](=O)[O-])cc2[N+](=O)[O-])CC1	-98.4%	?	/	/	/	/
CCOc1ccccc1C1CC(=O)Oc2c1c(=O)n(C)c1ccccc21 (stereo not drawn)	0.8%	-2.9%	/	i	8.8%	/
O=C(CCSCc1cnn(-c2ccccc2)c1-n1cccc1)NCc1ccc(Cl)cc1	-27.2%	15.8µM*	/	/	/	/
COC(=O)Cc1ccc(NC(=O)c2ccc(C(C)(C)C)cc2)cc1	-29.8%	8.9%	21.7	i	0.794µM*	0.4
CC1(C)CC(=O)C2=C(C1)NC(Nc1nc3ccccc3o1)=NC2c1ccccc1Cl (stereo not drawn)	-2.7%	16.0%	/	/	/	/
CCCn1ccc2c(OCC(=O)Nc3ccccc3C(=O)OCC)cccc2c1=O	-30.0%	-29.3%	/	i	5.3%	/
Cc1nnc(SCC(=O)c2c(N)n(C)c(=O)n(C)c2=O)[nH]c1=O	3.3%	5.6%	?	i	4.2%	-72.7*
CCOc1ccccc1NS(=O)(=O)c1ccc(-c2cnc(C3CC3)o2)cc1	-31.5%	4.47µM*	0.4	i	/	/

Assay outcomes deposited in PubChem by National Center for Advancing Translational Sciences (NCATS).
